Test results published in PubChem BioAssay (NCI).
This is part of a sample that, as a whole, favours compounds with a hit. Of some 83,000 tested, about 20% had one in any assay.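 Values shown are percent growth following 48 h exposure of cells in 96-well plates to a single concentration of compound; below 10 was considered active.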 Activity calls are given as the source filed them.

Key:
Test in all cases: NCI-60 one-dose screen, 48 h (100 = growth as untreated, 0 = no growth, -100 = all killed)
SR leukemia = settings: 10 µM unless noted
OVCAR-5 ovarian = tested on: OVCAR-5 ovarian
OVCAR-4 ovarian = tested on: OVCAR-4 ovarian
SK-OV-3 ovarian = tested on: SK-OV-3 ovarian
IGROV1 ovarian = tested on: IGROV1 ovarian
OVCAR-3 ovarian = tested on: OVCAR-3 ovarian
HS 578T breast = tested on: HS 578T breast
NCI/ADR-RES ovarian = tested on: NCI/ADR-RES ovarian
T-47D breast = tested on: T-47D breast
BT-549 breast = tested on: BT-549 breast
MDA-MB-435 melanoma = tested on: MDA-MB-435 melanoma
SW-620 colon = tested on: SW-620 colon
MCF7 breast = tested on: MCF7 breast
HCT-116 colon = tested on: HCT-116 colon
HCC-2998 colon = tested on: HCC-2998 colon
KM12 colon = tested on: KM12 colon
OVCAR-8 ovarian = settings: 10 µM unless noted

Measured: growth

O=C(Nc1cccc(Br)c1)Oc1cccc2cccnc12
active: OVCAR-5 ovarian; 100 µM 9.37% | OVCAR-4 ovarian; 100 µM -4.65% | IGROV1 ovarian; 100 µM 6.09% | OVCAR-3 ovarian; 100 µM -74.7% | NCI/ADR-RES ovarian; 100 µM 4.89% | T-47D breast; 100 µM 2.98% | MCF7 breast; 100 µM -37.7% | HCT-116 colon; 100 µM 1.93%
inactive: SR leukemia 10.5% [100 µM] | OVCAR-5 ovarian; 10 µM 108% | OVCAR-4 ovarian; 10 µM 80.7% | SK-OV-3 ovarian; 10 µM 110% | SK-OV-3 ovarian; 100 µM 102% | IGROV1 ovarian; 10 µM 106% | OVCAR-3 ovarian; 10 µM 119% | HS 578T breast; 10 µM 110% | HS 578T breast; 100 µM 79.3% | NCI/ADR-RES ovarian; 10 µM 103% | T-47D breast; 10 µM 92% | BT-549 breast; 10 µM 90.5% | BT-549 breast; 100 µM 12.7% | MDA-MB-435 melanoma; 10 µM 98.2% | MDA-MB-435 melanoma; 100 µM 43.1% | SW-620 colon; 10 µM 106% | SW-620 colon; 100 µM 25% | MCF7 breast; 10 µM 92.9% | HCT-116 colon; 10 µM 92.7% | HCC-2998 colon; 10 µM 98.2% | HCC-2998 colon; 100 µM 59.9% | KM12 colon; 10 µM 110% | KM12 colon; 100 µM 40.1%

Cc1ccc(C(=Nc2ccccc2)N=P(c2ccccc2)(c2ccccc2)c2ccccc2)cc1
active: OVCAR-5 ovarian; 10 µM unless noted -5.4% | IGROV1 ovarian; 10 µM unless noted -68.5% | HS 578T breast; 10 µM unless noted -45.8% | NCI/ADR-RES ovarian; 10 µM unless noted -10.4% | T-47D breast; 10 µM unless noted -33.4% | BT-549 breast; 10 µM unless noted -26.9% | MDA-MB-435 melanoma; 10 µM unless noted -76.4% | MCF7 breast; 10 µM -39.7% | HCT-116 colon; 10 µM unless noted -37.8% | HCC-2998 colon; 10 µM unless noted -71.6% | KM12 colon; 10 µM unless noted -70.9%
inactive: OVCAR-4 ovarian; 10 µM unless noted 29%

C[n+]1c(/C=C/c2ccc([N+](=O)[O-])cc2)ccc2ccccc21
inactive: SR leukemia 82.7% | OVCAR-5 ovarian; 10 µM unless noted 112% | OVCAR-4 ovarian; 10 µM unless noted 105% | SK-OV-3 ovarian; 10 µM unless noted 109% | IGROV1 ovarian; 10 µM unless noted 104% | HS 578T breast; 10 µM unless noted 99.7% | NCI/ADR-RES ovarian; 10 µM unless noted 102% | T-47D breast; 10 µM unless noted 103% | BT-549 breast; 10 µM unless noted 107% | MDA-MB-435 melanoma; 10 µM unless noted 108% | SW-620 colon; 10 µM unless noted 97.6% | MCF7 breast; 10 µM 96.1% | HCT-116 colon; 10 µM unless noted 102% | HCC-2998 colon; 10 µM unless noted 100% | KM12 colon; 10 µM unless noted 80.8%

COc1ccc(N=N/N=c2\sc3cc(OC)ccc3n2C)cc1
inactive: SR leukemia 88.9% | OVCAR-8 ovarian 75.1% | OVCAR-5 ovarian; 10 µM unless noted 98.6% | OVCAR-4 ovarian; 10 µM unless noted 108% | IGROV1 ovarian; 10 µM unless noted 91.7% | OVCAR-3 ovarian; 10 µM unless noted 97.8% | HS 578T breast; 10 µM unless noted 96% | NCI/ADR-RES ovarian; 10 µM unless noted 109% | T-47D breast; 10 µM unless noted 83.6% | BT-549 breast; 10 µM unless noted 95.5% | MDA-MB-435 melanoma; 10 µM unless noted 104% | SW-620 colon; 10 µM unless noted 102% | MCF7 breast; 10 µM 78.9% | HCT-116 colon; 10 µM unless noted 95.8% | HCC-2998 colon; 10 µM unless noted 102% | KM12 colon; 10 µM unless noted 95%

O=C(Nc1ccccc1)c1cc(Cl)ccc1O
inactive: SR leukemia 48.7% | OVCAR-5 ovarian; 10 µM unless noted 94.1% | OVCAR-4 ovarian; 10 µM unless noted 41.3% | SK-OV-3 ovarian; 10 µM unless noted 73.6% | IGROV1 ovarian; 10 µM unless noted 58.9% | OVCAR-3 ovarian; 10 µM unless noted 37.4% | HS 578T breast; 10 µM unless noted 29% | NCI/ADR-RES ovarian; 10 µM unless noted 74.6% | T-47D breast; 10 µM unless noted 23.4% | BT-549 breast; 10 µM unless noted 57.5% | SW-620 colon; 10 µM unless noted 63.3% | MCF7 breast; 10 µM 81.9% | HCT-116 colon; 10 µM unless noted 51% | HCC-2998 colon; 10 µM unless noted 89.1% | KM12 colon; 10 µM unless noted 47%

CC(C)(C)CC(C)(C)c1ccc(OCCSC(=N)N)cc1
active: SR leukemia -37.7% | T-47D breast; 10 µM unless noted 7.82% | SW-620 colon; 10 µM unless noted -12.1% | MCF7 breast; 10 µM 9.08% | HCT-116 colon; 10 µM unless noted -12.2% | HCC-2998 colon; 10 µM unless noted -16%
inactive: OVCAR-8 ovarian 56.2% | OVCAR-5 ovarian; 10 µM unless noted 79.3% | OVCAR-4 ovarian; 10 µM unless noted 41.2% | IGROV1 ovarian; 10 µM unless noted 77.1% | OVCAR-3 ovarian; 10 µM unless noted 46.7% | HS 578T breast; 10 µM unless noted 91.4% | NCI/ADR-RES ovarian; 10 µM unless noted 71.7% | BT-549 breast; 10 µM unless noted 104% | KM12 colon; 10 µM unless noted 32.8%

Oc1c(Br)cc(Cl)cc1C(c1cc(Cl)cc(Br)c1O)C(Cl)(Cl)Cl
inactive: SR leukemia 28.5% | OVCAR-8 ovarian 14.3% | OVCAR-5 ovarian; 10 µM unless noted 42% | IGROV1 ovarian; 10 µM unless noted 24.8% | OVCAR-3 ovarian; 10 µM unless noted 12.7% | HS 578T breast; 10 µM unless noted 21.2% | T-47D breast; 10 µM unless noted 28.9% | BT-549 breast; 10 µM unless noted 28% | MDA-MB-435 melanoma; 10 µM unless noted 39% | SW-620 colon; 10 µM unless noted 17.8% | MCF7 breast; 10 µM 11.1% | HCC-2998 colon; 10 µM unless noted 16.9% | KM12 colon; 10 µM unless noted 13%
active: NCI/ADR-RES ovarian; 10 µM unless noted 7.13% | HCT-116 colon; 10 µM unless noted 4.13%
